Common to all, as to assay type: functional
Experiment [1] relates to Plasmodium falciparum. The experiment is described as follows: GSK_TCMDC: Inhibition of Plasmodium falciparum 3D7 in whole red blood cells, using parasite LDH activity as an index of growth. Test compounds present at 2uM.
Experiment [2] has as its system Plasmodium falciparum. Nature of the experiment: GSK_TCMDC: Inhibition of Plasmodium falciparum Dd2 in whole red blood cells, using parasite LDH activity as an index of growth. Test compounds present at 2uM.
Experiment [3] relates to HepG2. Nature of the experiment: GSK_TCMDC: Percent inhibition of human HepG2 cell line. Test compounds present at 10uM.

Where “and” joins values, the source holds several entries; their conditions need not be identical. Identical values can stand only once.

A word on the Inhibition: it is the relative decrease from the control value, in per cent. Higher therefore signals strong suppression. With `O=C(Nc1cc(C(F)(F)F)cc(C(F)(F)F)c1)N1CCC(CN2CCC(c3c[nH]c4ccccc34)CC2)CC1`, the figures for the Inhibition in experiment [1], in experiment [2] and in experiment [3] were 100%, 99% and 42%, respectively.
The like results for `Cc1cc(NC(=O)[C@@H](Nc2ccc(C#N)c3ccccc23)C2CCCCC2)ccc1F.O=C(O)C(F)(F)F` were, in that order, 95%, 83% and 10%.
The like results for `CS(=O)(=O)Nc1ccc2[nH]cc(C3CCN(CC4CCN(C(=O)/C=C/c5ccc(Cl)c(Cl)c5)CC4)CC3)c2c1` were, in that order, 100%, 92% and 27%.
On to `C1=C(c2c[nH]c3ccccc23)CCN(Cc2ccccc2)C1`, for which the figures for the Inhibition in experiment [1], in experiment [2] and in experiment [3] were 91%, 80% and 22%, respectively.
The corresponding values for `CC[C@H]1CN2CC[C@@H]1C[C@H]2[C@H](O)c1cc(N2CCC(C(N)=O)CC2)nc2ccc(OC)cc12` are 99%, 9% and 17%.
The corresponding values for `Cl.OC(CNC1CCCCCC1)c1ccc(Cl)c(Cl)c1` (stereo not given) are 99%, 98% and 0%.
The like results for `CC(C)CN1CCC(N(C)c2cc(NC(=O)c3cccc(F)c3)ccn2)CC1.O=C(O)C(F)(F)F` were, in that order, 97%, 10% and 8%.
Turning to `CCN(CC)CCN1C(=O)C(O)(c2ccccc2Cl)c2c1cc(C(N)=O)cc2C(F)(F)F.Cl` (stereo not given), the values for the Inhibition in experiment [1], in experiment [2] and in experiment [3] were 100%, 86% and 16%, respectively.
As to `CC[C@H]1CN2CC[C@@H]1C[C@H]2[C@H](O)c1ccnc2ccc(OC)cc12`, the Inhibition in experiment [1] came out at 100%; in experiment [2] it was 61%; in experiment [3], 0%.
The corresponding values for `C/C=C1\CN2CC[C@H]1C[C@@H]2[C@@H](O)c1ccnc2ccc(O)cc12` are 98%, 0% and 0%.
For `O=C1Nc2cccc3c2C1(CCCCCN1CC=C(c2c[nH]c4ccccc24)CC1)CCC3` (stereo not given), the figures for the Inhibition in experiment [1], in experiment [2] and in experiment [3] were 94%, 89% and 2%, respectively.
The corresponding values for `CC(C)CNCc1cccc(-c2ccc(CN(C(=O)NC3CCCCC3)C3CCN(Cc4ccccc4)CC3)cc2)c1.O=C(O)C(F)(F)F` are 97%, 51% and 27%.
The like results for `Cc1ccc(CC(C)NCC(O)c2cccc(C(F)(F)F)c2)c(C)c1.Cl` (stereo not given) were, in that order, 99%, 99% and 3%.
The corresponding values for `Oc1cccc(C2CCCN(Cc3cccc4cc[nH]c34)C2)c1` (stereo not given) are 100%, 82% and 16%.
Regarding `Cc1csc(-c2ccc3[nH]cc(C4=CCN(C)CC4)c3c2)n1`, the Inhibition is 93% in experiment [1], 78% in experiment [2] and 10% in experiment [3].
The corresponding values for `Cc1c(C)c2c(c(C)c1O)CC[C@@](C)(C(=O)N1CCC(CN3CCC(c4c[nH]c5ccccc45)CC3)CC1)O2` are 98%, 90% and 21%.
The corresponding values for `CNCCCCCCOc1ccc(CC(C)NCC(O)c2cccc(C(F)(F)F)c2)cc1.Cl` (stereo not given) are 100%, 79% and 99%.
Regarding `CC(=O)Nc1ccc2[nH]cc(C3CCN(CC4CCN(C(=O)/C=C/c5ccc(Cl)c(Cl)c5)CC4)CC3)c2c1`, the results for the Inhibition in experiment [1], in experiment [2] and in experiment [3] were 96%, 41% and 10%, respectively.
The like results for `Cc1ccc(CC(C)NC[C@H](O)c2cccc(Cl)c2)cc1.Cl` (stereo not given in full) were, in that order, 96%, 47% and 15%.
The like results for `O=C(/C=C/c1ccc(Cl)cc1Cl)NC1CCC(CN2CCC(c3c[nH]c4ccccc34)CC2)CC1` (stereo not given) were, in that order, 100%, 79% and 37%.
The corresponding values for `Cc1cc2ccc(CNCCc3ccccc3Br)cc2nc1N.Cl` are 100%, 48% and 0%.
Regarding `CC[C@H]1CN2CCc3cc(OC)c(OC)cc3[C@@H]2C[C@@H]1C[C@H]1NCCc2c1cc(OC)c(O)c2Cl`, the Inhibition in experiment [1] came out at 100%; in experiment [2] it was 100%; in experiment [3], 51%.
In the case of `COc1cccc(/C=C/C(=O)NC2CCC(CN3CCC(c4c[nH]c5ccccc45)CC3)CC2)c1` (stereo not given), the Inhibition in experiment [1] was 100% and 94%; in experiment [2], 26% and 38%; in experiment [3], 30% and 19%.
In the case of `Cc1c(C)c2c(c(C)c1O)CC[C@@](C)(C(=O)NC1CCC(CN3CCC(c4c[nH]c5ccccc45)CC3)CC1)O2` (stereo not given in full), the Inhibition in experiment [1] was determined as 92%; in experiment [2] it was 57%; in experiment [3], 29%.
The corresponding values for `CC(C)CNCc1ccc(-c2cccc(CN(C(=O)NC3CCCCC3)C3CCN(Cc4ccccc4)CC3)c2)cc1.O=C(O)C(F)(F)F` are 98%, 88% and 20%.
The corresponding values for `CC(=O)C1(c2ccccc2)CCN(CCC2(c3ccc(Cl)c(Cl)c3)CN(C(=O)Nc3cc(F)cc(F)c3)CCO2)CC1` (stereo not given) are 86%, 20% and 2%.
The corresponding values for `O=C(NC1CCC(CN2CCC(c3c[nH]c4ccccc34)CC2)CC1)c1cnn(-c2ccccc2)c1-c1ccccc1Cl` (stereo not given) are 95%, 11% and 66%.
Turning to `O=C(/C=C/c1ccc(Cl)c(Cl)c1)NCCC1CCC(N2CCC(c3c[nH]c4ccccc34)CC2)CC1` (stereo not given), the values for the Inhibition in experiment [1], in experiment [2] and in experiment [3] were 100%, 99% and 91%, respectively.
Consider `COC(=O)c1ccc(CC(C)NCC(O)c2cc(Cl)c(N)c(Cl)c2)cc1` (stereo not given), for which the Inhibition is 91% in experiment [1], 66% in experiment [2] and 0% in experiment [3].
The like results for `Cc1cc(N)nc2cc(CNCCc3ccccc3Br)ccc12.Cl` were, in that order, 100%, 93% and 47%.
The corresponding values for `C#CCN1CCC2=C(C1)c1c(O)cc(C(C)C(C)CCc3ccc(F)cc3)cc1OC2(C)C` (stereo not given) are 100%, 99% and 10%.
The like results for `CC(=O)C1(c2ccccc2)CCN(CCC2(c3ccc(Cl)c(Cl)c3)CN(C(=O)C3CCCCC3)CCO2)CC1` (stereo not given) were, in that order, 100%, 99% and 3%.
`Cl.Cl.c1ccc2c(NCCCCCCNc3c4ccccc4nc4ccccc34)c3ccccc3nc2c1`: the Inhibition was 99% in experiment [1], 80% in experiment [2] and 60% in experiment [3].
As to `O=C(NC1CCC(CN2CCC(c3c[nH]c4ccccc34)CC2)CC1)c1csc(-c2ccc(C(F)(F)F)cc2Cl)n1` (stereo not given), the Inhibition in experiment [1] worked out at 99%; in experiment [2], 75%; in experiment [3], 32%.
The corresponding values for `CCCc1ccc2c(c1O)CCC(N(CCC)CCC)C2.Cl` (stereo not given) are 90%, 23% and 0%.
Consider `CN(c1cc(NC(=O)c2cccs2)ccn1)C1CCN(Cc2cccc(C#N)c2)CC1.O=C(O)C(F)(F)F`, for which the figures for the Inhibition in experiment [1], in experiment [2] and in experiment [3] were 90%, 69% and 59%, respectively.
The like results for `COc1ccc(CN2CCN(CCOC(c3ccc(F)cc3)c3ccc(F)cc3)CC2)c(O)c1` were, in that order, 97%, 97% and 6%.
The corresponding values for `Cl.NCC(=O)c1cc2c(cc1N)OCCO2` are 89%, 42% and 64%.
The corresponding values for `COc1ccc(CC(C)NCC(O)c2cccc(Br)c2)cc1` (stereo not given) are 99%, 93% and 10%.
Regarding `COc1cc2nc(N(C)C3CCN(Cc4ccccc4)CC3)nc(N)c2cc1OC`, the Inhibition in experiment [1] is given as 99%; in experiment [2], 93%; in experiment [3] it was 19%.
`CSc1ccc(C[C@@H](C)NC[C@H](O)c2cccc(Cl)c2)cc1.Cl`: the Inhibition in experiment [1] is given as 97%; in experiment [2] it was 96%; in experiment [3], 8%.
`CCC(C)CN1CCC(N(C)c2cc(NC(=O)c3ccc(F)cc3)ccn2)CC1.O=C(O)C(F)(F)F` (stereo not given): the values for the Inhibition in experiment [1], in experiment [2] and in experiment [3] were 93%, 32% and 4%, respectively.
With `Oc1ccccc1CNCC(O)c1cccc(C(F)(F)F)c1` (stereo not given), the Inhibition came out at 100% in experiment [1], 97% in experiment [2] and 1% in experiment [3].
For `CNC(=O)c1ccc2[nH]cc(C3CCN(CC4CCC(NC(=O)/C=C/c5ccccc5Cl)CC4)CC3)c2c1` (stereo not given), the Inhibition was found to be 100% in experiment [1], 19% in experiment [2] and 12% in experiment [3].
The like results for `CC(Cc1ccc(OCCCCOc2ccccc2)cc1)NCCC1CCCN1C` (stereo not given) were, in that order, 99%, 98% and 100%.
The corresponding values for `Br.CC[C@H]1CN2CC[C@H]1C[C@H]2[C@H](O)c1ccnc2ccc(C#N)cc12` are 100%, 55% and 0%.
The like results for `Br.COc1ccc(C[C@@H](C)NC[C@H](O)c2cccc(Cl)c2)cc1F` were, in that order, 88%, 76% and 2%.
`CC(Cc1ccc(OCCOc2ccccc2)cc1)NCC(O)c1cccc(Cl)c1` (stereo not given): the Inhibition in experiment [1] is given as 99%; in experiment [2], 99%; in experiment [3], 12%.
As to `CCOC(=O)c1c(C)n(C2CCCCCC2)c2cc(Br)c(O)cc12`, the Inhibition in experiment [1] turned out to be 87%; in experiment [2], 45%; in experiment [3] it was 0%.
The like results for `CC[C@H]1CN2CC[C@H]1C[C@H]2[C@H](OC(=O)c1ccccc1)c1cc(C#N)nc2ccc(OC)cc12` were, in that order, 97%, 49% and 19%.
The corresponding values for `Cc1c(C(=O)N[C@@H](C)c2ccccc2)c2cc(O)c(Br)cc2n1C1CCCCC1` are 98%, 95% and 4%.
Consider `O=C(/C=C/c1c(Cl)cccc1Cl)NC1CCC(CN2C3CCC2CC(c2c[nH]c4ccccc24)C3)CC1` (stereo not given), for which the Inhibition in experiment [1] was 95%; in experiment [2], 18%; in experiment [3], 40%.
In the case of `O=C(/C=C/c1cccc(F)c1)NC1CCC(CN2CCC(c3c[nH]c4ccccc34)CC2)CC1` (stereo not given), the Inhibition is 99% and 98% in experiment [1]; 28% and 31% in experiment [2]; 39% and 35% in experiment [3].
On to `CC(C)(C)c1cc(/C=C/C(=O)NC2CCC(CN3CCC(c4c[nH]c5ccccc45)CC3)CC2)cc(C(C)(C)C)c1O` (stereo not given), for which the Inhibition in experiment [1] was 100%; in experiment [2] it was 100%; in experiment [3] it was 98% and 99%.
For `O=C(/C=C/c1ccc([N+](=O)[O-])cc1)NC1CCC(CN2CCC(c3c[nH]c4ccccc34)CC2)CC1` (stereo not given), the Inhibition was 100% in experiment [1]; 61% and 81% in experiment [2]; 30% and 34% in experiment [3].
On to `O=P(O)(O)Oc1c(Br)cc(Br)cc1-c1cc(Br)cc(Br)c1O` [BROMOFENOFOS], for which the Inhibition was 97% in experiment [1], 0% in experiment [2] and 10% in experiment [3].
Take `O=C(C=Cc1ccccc1Br)NC1CCC(CN2CCC(c3c[nH]c4ccccc34)CC2)CC1` (stereo not given): the Inhibition was 100% in experiment [1]; 57% and 32% in experiment [2]; 36% and 43% in experiment [3].
For `CN1C(=O)[C@H](NC(=O)[C@@H](Cc2ccccc2)NC(=S)Nc2ccccc2)N=C(c2ccccc2)c2ccccc21`, the values for the Inhibition in experiment [1], in experiment [2] and in experiment [3] were 86%, 23% and 0%, respectively.
The corresponding values for `COc1ccc(CC(C)NCC(O)c2ccc(Cl)c(Cl)c2)cc1` (stereo not given) are 98%, 96% and 0%.
The like results for `O=C(NCc1ccccc1)c1nn(CCCN2CCC3(CC2)C(=O)NCN3c2ccccc2)cc1-c1ccc(Cl)c(Cl)c1` were, in that order, 88%, 21% and 6%.

These data come from ChEMBL document CHEMBL1157539, “Thousands of chemical starting points for antimalarial lead identification” (Nature, 2010).
